Source: PubChem BioAssay AID743279 (National Center for Advancing Translational Sciences (NCATS), 2014)
In all, about 360,000 compounds went through this assay and about 17,000 (4.7%) were called active. Roughly 5% stayed inconclusive and do not appear here. Cut-off read from the data, not from the text of the source: active = activity change below about -50%; inconclusive = mostly about -30% to -49%; inactive = weaker than that. This excerpt belongs to a sample that is enriched for actives.

Assay: qHTS for Inhibitors of Inflammasome Signaling: IL-1-beta AlphaLISA Primary Screen
Conditions: THP-1 LPS/ATP IL-1B secretion, 16 h; at 57.5 µM, hits give low values
Outline: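 THP-1 cells pretreated 1 hr with compounds (up to 57.5 uM final), then stimulated with LPS (250 ng/mL final) plus ATP (1.25 mM final); secreted IL-1B measured by AlphaLISA after 16 hr, decreased signal indicating inhibition.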
% is set by controls: 0 for no effect and ±100 for the full control effect.

| Structure (SMILES) | activity change |
| --- | --- |
| CC(C)(C)Nc1nc(-c2ccccn2)nc2ccccc12 | -9.69% (inactive) |
| CCN(CC)CCNC(=O)c1ccc(NC(=O)c2c(F)cccc2Cl)cc1 | -73.3% (active) |
| CCCC(O)(c1ccc(OC)cc1)C(CN(C)C)c1ccccc1 (centres undefined) | -9.06% (inactive) |
| CCOC(=O)C(C(=O)OCC)C(C#N)c1ccccc1 (centres undefined) | -20.8% (inactive) |
| COC1(C2=NCCN2)COc2ccccc2O1 (centres undefined) | 6.63% (inactive) |
| CC1CC(=O)N(CC(=O)Nc2cccc(Cl)c2)c2ccccc2S1(=O)=O (centres undefined) | -6.86% (inactive) |
| CC(=O)Nc1cc(-c2ccc(N3CCN(C)CC3)cc2)cn2c(-c3cccc(C(=O)N(C)C)c3)cnc12 | -6.52% (inactive) |
| CCC1CCCCN1C(=O)CSc1nc2c(c(=O)n(C)c(=O)n2C)n1C (centres undefined) | 2.3% (inactive) |
| Cc1cc(N2CCN(c3ccc(F)cc3)CC2)n2ncnc2n1 | -4.74% (inactive) |
| COc1ccccc1CNCc1cccs1 | 10.3% (inactive) |
| Cc1ccc(C2=NN(C(=O)CSc3nc(N)cc(N)n3)C(c3ccco3)C2)cc1 (centres undefined) | -23.3% (inactive) |
| CSCCC(NC(=O)COc1ccccc1)C(=O)OCCOc1ccc(F)cc1 (centres undefined) | 5.31% (inactive) |
| CC(=O)Oc1c(C(=O)c2nnc(C)o2)c(=O)n(Cc2ccccc2)c2ccccc12 | -63.6% (active) |
| COc1ccc(N2c3ccccc3CN(Cc3ccccc3)[C@@H](C)[C@H]2Cc2ccc(-c3ccccc3)cc2)cc1 | 43% (inactive) |
| Cc1ccc(N(C(=O)Cc2cccs2)C(C(=O)NCC2CCCO2)c2ccncc2)cc1 (centres undefined) | -6.16% (inactive) |
| O=C(c1ccc(CS(=O)(=O)c2ccccc2)o1)N1CCN(c2ccccc2)CC1 | 41.8% (inactive) |
| COc1ccc(NC(=O)C(=O)NCC(c2ccco2)N2CCc3ccccc3C2)cc1 (centres undefined) | 5.37% (inactive) |
| Cc1cc(O)ccc1-c1cc(C(=O)NCc2cc(C(F)(F)F)cc(C(F)(F)F)c2)[nH]n1 | -53.4% (active) |
| CC(C)(C)OC(=O)N1CCN(C(=O)c2[nH]c(C(F)(F)F)nc2-c2ccccc2)CC1 | 13.4% (inactive) |
| CCN(C(=O)COc1ccc(C(=O)c2ccccc2)cc1)c1ccccc1 | -69.8% (active) |
| COc1ccc2c(c1OC)C(=O)OC2Nc1nc(-c2ccccc2)cs1 (centres undefined) | -117% (active) |
| CCCC/C=C/c1cccc2nncn12 | 0% (inactive) |
| CC1(c2ccccc2)NC(=O)N(CC(=O)Nc2cc(Cl)ccc2N2CCOCC2)C1=O (centres undefined) | 1.47% (inactive) |

| Structure (SMILES) | activity change |
| --- | --- |
| CCCSC(=S)NC1CCS(=O)(=O)C1 (centres undefined) | -105% (active) |
| C[C@H]1CN([C@@H](C)CO)C(=O)CCCn2nncc2CO[C@@H]1CN(C)S(=O)(=O)c1cccc(C#N)c1 | 22.7% (inactive) |
| O=C(Nc1ccccc1)c1nnsc1S(=O)(=O)c1ccc(Cl)cc1 | -53.3% (active) |
| CC1(C(=O)NS(=O)(=O)c2ccccc2)CCN1C(=O)c1ccccc1 (centres undefined) | 21% (inactive) |
| O=C(CN1C(=O)/C(=C\c2ccccc2F)SC1=S)Nc1nc2ccccc2s1 | -3.88% (inactive) |
| COc1cccc(C(=O)Nc2ccc(N3CCN(C(=O)c4ccco4)CC3)cc2)c1 | -73.8% (active) |
| COc1ccc(/C=N/Nc2cc(N3CCOCC3)nc(C)n2)c(OC)c1 | -8.96% (inactive) |
| CCCCN1C(=O)C(CC(=O)NC(c2ccccc2)c2ccccc2)CC(C(=O)N2CCOCC2)=C1C (centres undefined) | 14.9% (inactive) |
| O=C(Nc1ccccc1)C1CC(=O)n2c(nc3ccccc32)N1 (centres undefined) | -5.02% (inactive) |
| Cn1cc(C2OC(=O)c3ccccc32)c2ccccc21 (centres undefined) | -66% (active) |
| Cc1nc(-c2ccc(F)cc2)c(CC(=O)Nc2cccc(S(=O)(=O)N3CCOCC3)c2)s1 | -11.9% (inactive) |
| CC(=O)NCC(O)c1ccc([N+](=O)[O-])cc1 (centres undefined) | 0.816% (inactive) |
| CC1CCCC(NC(=O)c2cccc(N3CCCC3=O)c2)C1C (centres undefined) | 9.06% (inactive) |
| CCOC(=O)N1CCN(C(=O)c2ccc(CN(c3ccc(C)c(C)c3)S(C)(=O)=O)cc2)CC1 | 1.54% (inactive) |
| Cc1ccnc(SC2CC(=O)N(c3ccccc3)C2=O)n1 (centres undefined) | -12.7% (inactive) |
| Cn1c(=O)c2cc(NC(=O)NCCc3cccs3)ccc2n1Cc1cccc(C(F)(F)F)c1 | 1.3% (inactive) |
| O=C(NNC(=O)C(O)c1ccccc1)NC1CCCCC1 (centres undefined) | 14.4% (inactive) |
| O=C(O)CSc1c2c(nc3cc(C(=O)Nc4cccc(C(F)(F)F)c4)ccc13)CCCC2 | -26.7% (inactive) |
| CC(=O)c1c(C)n(-c2ccc(C)cc2)c2ccc(O)cc12 | 12.1% (inactive) |
| N#Cc1ccc(OCC(=O)NC(=O)NC2CCS(=O)(=O)C2)cc1 (centres undefined) | -12.4% (inactive) |
| CCc1cccc(C)c1N(C(=O)Cn1c(CO)nc2ccccc21)C(C)COC (centres undefined) | -5.47% (inactive) |
| O=C1N[C@@H](Cc2ccccc2)C(=O)N2[C@@H]3N(S(=O)(=O)c4ccc(F)cc4)c4ccccc4[C@]3(Br)C[C@@H]12 | -2.75% (inactive) |
| COc1cccc(-c2nc3nc(C)cc(C)n3c2NC2CCCCC2)c1 | 8.2% (inactive) |

| Structure (SMILES) | activity change |
| --- | --- |
| COc1ccc(C2(O)C(=O)Nc3ccccc32)cc1 (centres undefined) | 16% (inactive) |
| COc1ccc(C(=O)OCC(=O)Nc2cc(C)on2)cc1F | 10.7% (inactive) |
| CCCc1cc(=S)n2c([nH]c3ccccc32)c1C#N | -9.7% (inactive) |
| CCOc1ccc(/C=C(/C#N)c2nnc(N3CCOCC3)n2-c2ccccc2)cc1OC | -13.1% (inactive) |
| COc1ccc(N)cc1NC(=O)CN1CCOCC1 | 3.53% (inactive) |
| CC(C)(C)OC(=O)NC(Cc1ccccc1)C(=O)NC(CSC1CCCCO1)C(=O)NN (centres undefined) | -12% (inactive) |
| O=C(O)C(=Cc1ccc([N+](=O)[O-])cc1)CCc1ccccc1 | 0.991% (inactive) |
| Cc1ccc(-c2nc3ccc(Br)cn3c2Cc2ccccc2C(F)(F)F)cc1 | 16.5% (inactive) |
| COc1cccc(C=CC(=O)C=CC=Cc2ccccc2)c1 | -59.4% (active) |
| C#CCN(C[C@@H]1[C@@H](OC(=O)NC2CC2)[C@@H](OC(=O)NC2CC2)Cn2c(=O)ccc(=O)n21)S(=O)(=O)c1ccc(C)cc1 | -84.6% (active) |
| NS(=O)(=O)c1ccc(NC(=S)Nc2ccc(Br)c(Cl)c2)cc1 | -89% (active) |
| O=C(CCl)Nc1ccc(Sc2ccc(NC(=O)CCl)cc2)cc1 | -101% (active) |
| CCC(C)(C)c1ccc(OCC(=O)N(C)C)c(C(C)(C)CC)c1 | -90.9% (active) |
| O=C(Nc1ccccc1C(=O)Nc1ccncc1)c1ccc([N+](=O)[O-])cc1 | -6.48% (inactive) |
| C=CCn1c(=O)n(C)c2c(=O)n(C)c(=O)n(C)c21 | -2.57% (inactive) |
| Cc1ccc([C@H]2N[C@]3(CCCN(Cc4ccccc4)C3=O)[C@H]3C(=O)N(Cc4ccccc4)C(=O)[C@@H]23)cc1 | 19.2% (inactive) |
| Cc1cccc(-c2cnc(C(O)c3cc(C)cc(C)c3)[nH]2)c1 (centres undefined) | -1.76% (inactive) |
| COc1ccc(C(C)(O)c2nc(-c3ccc(C)c(C)c3)cs2)cc1 (centres undefined) | 22% (inactive) |
| Cc1csc(NC(=O)C2CCN(S(=O)(=O)c3ccccc3)CC2)n1 | -7.33% (inactive) |
| Cc1ccc(Nc2cc(C)nc3c(C)ccc([N+](=O)[O-])c23)cc1 | -61.1% (active) |
| COc1ccc2ccccc2c1/C=N/NC(=O)c1cc(C)[nH]n1 | 0% (inactive) |
| Cc1cc(C(=O)COc2ccccc2Cl)c(C)n1C1CC1 | 0% (inactive) |
| CC(CO)N1CCS(=O)(=O)CC1 (centres undefined) | 19.8% (inactive) |

| Structure (SMILES) | activity change |
| --- | --- |
| COc1cc(/C=C/CNC[C@H]2O[C@@H](n3cnc(C(N)=O)n3)[C@H](O)[C@@H]2O)ccc1O | -17.5% (inactive) |
| Cc1ccc(S(=O)(=O)N2CCOCC2)cc1NC(=O)CSc1nnc(N)s1 | 18.9% (inactive) |
| Oc1ccc2ccccc2c1N=Nc1nccs1 | -98.3% (active) |
| CCCNC(=O)C1(C)CCN(C(=O)c2cc(F)ccc2C)C1 (centres undefined) | 34.1% (inactive) |
| Cc1ccc(Nc2c(O)nc[nH]c2=O)cc1C | 13.4% (inactive) |
| O=C(Cn1cc(-c2nnnn2-c2ccc(Cl)cc2)c(=O)c2ccccc21)c1ccccc1 | 33.2% (inactive) |
| C=CCn1c(=N)n(CC(O)COc2ccc(OC)cc2)c2ccccc21 (centres undefined) | -22.5% (inactive) |
| CN(C)CCCn1c(N)c(C#N)c2nc(C#N)c(C#N)nc21 | -105% (active) |
| CCOC(=O)CCCNC(=O)COC(=O)/C=C/c1ccc2c(c1)OCO2 | -11.7% (inactive) |
| Cc1cccc(C)c1NC(=O)N1CC(C)OC(C)C1 (centres undefined) | -6.92% (inactive) |
| CC(=O)Nc1cccc(Nc2ccc(C#N)cc2)c1 | -18.3% (inactive) |
| Nc1nc(NCC2CCCO2)nc(Nc2ccccc2F)c1[N+](=O)[O-] (centres undefined) | 0% (inactive) |
| Cc1ccc2c(N)c(C(=O)c3ccccc3)sc2n1 | -69.1% (active) |
| O=C(Nc1ccc(N2CCCC2=O)cc1)c1cncc(Br)c1 | 1.56% (inactive) |
| CC(C)Oc1ccc(Oc2ccc(C(F)(F)F)cn2)cc1 | -23.6% (inactive) |
| CCCCCCN1CCN(C2CN(Cc3cn(Cc4ccc(F)cc4)nn3)S(=O)(=O)C2)CC1 (centres undefined) | 18.3% (inactive) |
| C=CCN(N=Nc1cccc([N+](=O)[O-])c1)c1cccc([N+](=O)[O-])c1 | -16.1% (inactive) |
| CCCCCCCCCCOC(=O)Cn1c(COc2ccc(C)cc2)[n+](C)c2ccccc21 | -90.4% (active) |
| Cc1cc(-c2nnc(SCC(=O)Nc3ccc(F)cc3)n2N)n[nH]1 | 20.7% (inactive) |
| O=C(c1ccc2c(c1)C(=O)N(Cc1ccncc1)C2=O)N1CCN(S(=O)(=O)c2ccc(OC(F)(F)F)cc2)CC1 | 8.07% (inactive) |
